Laboratory results taken from PubChem BioAssay AID1159580 (chemical genetic matrix, 2015).
Screen size: about 5,500 compounds; about 2,000 (36%) were called active. Another 18% or so got no clear call; they are omitted. The list shows a part of the results. A number with no mark means an inactive call. Cut-off read from the data, not from the text of the source: active = normalized growth mostly below about 0.91 (no sharp cut-off); inconclusive = no clear call, values can overlap the other calls; inactive = mostly above about 0.92.

Assay: chemical genetic growth profiling, strain panel (AID 1159580);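 note: tested at 20 µM; growth read once vehicle control cultures reached saturation at 30 °C; 1 = growth at the plate median or of vehicle wells; lower values mean less growth of the strain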
Settings: S. cerevisiae deletion strains, growth OD

O=c1c(-c2cc(O)c(O)c(O)c2)coc2cc(O)c(O)c(O)c12
normalized growth (locus YAL021C, strain ccr4, hits give low values): 0.719 (active) | normalized growth (locus YAL026C, strain drs2, hits give low values): 0.876 (active) | normalized growth (locus YAL030W, strain snc1, hits give low values): 0.999 | normalized growth (locus YBL061C, strain skt5, hits give low values): 0.94 | normalized growth (locus YBR009C, strain hhf1, hits give low values): 0.975 | normalized growth (locus YBR021W, strain FUR4, hits give low values): 1.03 | normalized growth (locus YBR023C, strain chs3, hits give low values): 0.904 (active) | normalized growth (locus YBR171W, strain sec66, hits give low values): 0.991 | normalized growth (locus YBR229C, strain ROT2, hits give low values): 0.812 (active) | normalized growth (locus YBR231C, strain swc5, hits give low values): 0.826 (active) | normalized growth (locus YBR279W, strain paf1, hits give low values): 0.97 | normalized growth (locus YCL011C, strain gbp2, hits give low values): 0.979 | normalized growth (locus YCL016C, strain dcc1, hits give low values): 0.99 | normalized growth (locus YCL029C, strain bik1, hits give low values): 0.751 (active) | normalized growth (locus YCL061C, strain MRC1, hits give low values): 0.97 | normalized growth (locus YCL069W, strain vba3, hits give low values): 0.996 | normalized growth (locus YCR088W, strain abp1, hits give low values): 1.03 | normalized growth (locus YDL005C, strain med2, hits give low values): 1.02 | normalized growth (locus YDL035C, strain GPR1, hits give low values): 0.787 (active) | normalized growth (locus YDL040C, strain nat1, hits give low values): 1.02 | normalized growth (locus YDL074C, strain BRE1, hits give low values): 0.698 (active) | normalized growth (locus YDL101C, strain DUN1, hits give low values): 0.462 (active) | normalized growth (locus YDL134C, strain PPH21, hits give low values): 0.777 (active) | normalized growth (locus YDL185W, strain tfp1, hits give low values): 0.944 | normalized growth (locus YDL192W, strain arf1, hits give low values): 0.927 | normalized growth (locus YDR001C, strain nth1, hits give low values): 1.01 | normalized growth (locus YDR069C, strain doa4, hits give low values): 0.746 (active) | normalized growth (locus YDR101C, strain arx1, hits give low values): 0.918 | normalized growth (locus YDR137W, strain rgp1, hits give low values): 0.716 (active) | normalized growth (locus YDR159W, strain sac3, hits give low values): 0.981 | normalized growth (locus YDR162C, strain NBP2, hits give low values): 0.632 (active) | normalized growth (locus YDR195W, strain ref2): 0.993 | normalized growth (locus YDR297W, strain sur2, hits give low values): 0.987 | normalized growth (locus YDR318W, strain mcm21, hits give low values): 0.986 | normalized growth (locus YDR334W, strain swr1, hits give low values): 0.879 (active) | normalized growth (locus YDR335W, strain msn5, hits give low values): 0.885 (active) | normalized growth (locus YDR388W, hits give low values): 0.983 | normalized growth (locus YDR392W, strain spt3, hits give low values): 0.899 | normalized growth (locus YDR502C, strain sam2, hits give low values): 0.931 | normalized growth (locus YEL003W, strain gim4, hits give low values): 0.958 | normalized growth (locus YEL037C, strain rad23, hits give low values): 0.937 | normalized growth (locus YEL061C, strain CIN8 (second series), hits give low values): 1 | normalized growth (locus YEL061C, strain CIN8, hits give low values): 0.878 (active) | normalized growth (locus YER015W, strain faa2, hits give low values): 0.919 (active) | normalized growth (locus YER016W, strain bim1, hits give low values): 1 | normalized growth (locus YER110C, hits give low values): 1 | normalized growth (locus YER111C, strain swi4, hits give low values): 0.731 (active) | normalized growth (locus YER155C, strain BEM2 (second series), hits give low values): 0.935 | normalized growth (locus YER155C, strain BEM2, hits give low values): 0.991 | normalized growth (locus YER167W, strain BCK2, hits give low values): 0.972 | normalized growth (locus YFR010W, strain ubp6, hits give low values): 0.915 | normalized growth (locus YGL078C, strain dbp3, hits give low values): 0.991 | normalized growth (locus YGL086W, strain mad1, hits give low values): 0.923 (active) | normalized growth (locus YGL167C, strain pmr1, hits give low values): 1 | normalized growth (locus YGL173C, strain kem1, hits give low values): 0.872 (active) | normalized growth (locus YGL227W, strain vid30, hits give low values): 1.05 | normalized growth (locus YGL240W, strain doc1, hits give low values): 1.04 | normalized growth (locus YGL248W, strain PDE1, hits give low values): 0.851 (active) | normalized growth (locus YGL253W, strain hxk2, hits give low values): 0.878 (active) | normalized growth (locus YGR078C, strain PAC10, hits give low values): 0.817 (active) | normalized growth (locus YGR135W, strain pre9, hits give low values): 0.917 | normalized growth (locus YGR229C, strain SMI1, hits give low values): 0.328 (active) | normalized growth (locus YGR252W, strain gcn5, hits give low values): 0.853 | normalized growth (locus YHR013C, strain ard1, hits give low values): 0.88 | normalized growth (locus YHR027C, strain rpn1, hits give low values): 0.893 (active) | normalized growth (locus YHR030C, strain SLT2, hits give low values): 0.952 | normalized growth (locus YHR079C, strain IRE1 (second series), hits give low values): 0.922 (active) | normalized growth (locus YHR094C, strain hxt1, hits give low values): 1.01 | normalized growth (locus YHR129C, strain ARP1, hits give low values): 0.869 (active) | normalized growth (locus YHR142W, strain chs7, hits give low values): 0.808 (active) | normalized growth (locus YHR200W, strain rpn10, hits give low values): 0.957 | normalized growth (locus YIL066C, strain RNR3, hits give low values): 0.774 (active) | normalized growth (locus YIL073C, strain SPO22, hits give low values): 0.686 | normalized growth (locus YIL125W, strain kgd1, hits give low values): 1 | normalized growth (locus YIR030C, strain dcg1, hits give low values): 1 | normalized growth (locus YJL092W, strain hpr5, hits give low values): 1.01 | normalized growth (locus YJL095W, strain BCK1 (second series), hits give low values): 0.986 | normalized growth (locus YJL095W, strain BCK1, hits give low values): 0.331 (active) | normalized growth (locus YJL115W, strain asf1, hits give low values): 1.01 | normalized growth (locus YJL129C, strain trk1, hits give low values): 1.03 | normalized growth (locus YJL134W, strain LCB3, hits give low values): 0.943 | normalized growth (locus YJL154C, strain vps35, hits give low values): 1.01 | normalized growth (locus YJL164C, strain tpk1, hits give low values): 0.949 | normalized growth (locus YJL166W, strain qcr8, hits give low values): 0.921 | normalized growth (locus YJL168C, strain set2, hits give low values): 0.982 | normalized growth (locus YJL187C, strain SWE1 (second series), hits give low values): 0.282 (active)
